This is part of a sample that, as a whole, favours compounds with a hit. Of some 83,000 tested, about 20% had one in any assay.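 The test compound was applied at a single concentration to cells in 96-well plates for 48 hours, and percent growth was recorded.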 Unmarked numbers belong to inactive results. Activity calls are given as the source filed them. Rule for the calls: active = growth percent below 10; inactive = the rest.

Test systems include T-47D breast; BT-549 breast; MDA-MB-435 melanoma; SW-620 colon; MCF7 breast; HCT-116 colon; HCC-2998 colon; KM12 colon.
What all share (test): NCI-60 one-dose screen, 48 h (100 = growth as untreated, 0 = no growth, -100 = all killed)
Holding throughout (conditions): 10 µM unless noted

Turning to `Cc1cc(C)c2c(NC(=O)Nc3ccc(Cl)c(Cl)c3)n[nH]c2n1`, the growth is 93.3% with T-47D breast; 104% in the assay with BT-549 breast; 92.8% in the assay with MDA-MB-435 melanoma; 112% with SW-620 colon; 82.6% with MCF7 breast; 108% with HCT-116 colon. For the same compound, the growth in the assay with HCC-2998 colon is 115%; in the assay with KM12 colon, 104%.
Take `COCCn1c(Nc2ccc(C(=O)NO)cc2)nc2ccccc21`: the growth is 35.3% with T-47D breast; 86.6% in the assay with BT-549 breast; 46% in the assay on MDA-MB-435 melanoma; 29.6% in the assay with SW-620 colon; 61.4% in the assay on MCF7 breast; 19.4% with HCT-116 colon. Besides, the growth was 73.3% in the assay with HCC-2998 colon and 51.9% in the assay with KM12 colon.
For `Cc1cc(C)c2c(n1)sc1c(Nc3ccc(OCc4ccccc4)cc3)ncnc12`, the growth with T-47D breast is 95.7%; in the assay on BT-549 breast, 102%; in the assay on MDA-MB-435 melanoma it was 107%; in the assay on SW-620 colon it was 101%; in the assay on MCF7 breast, 93.2%; with HCT-116 colon it was 103%. Also, the growth was 96.1% with HCC-2998 colon and 94.2% in the assay on KM12 colon.
As to `NC(=S)N/N=C(/c1cccs1)C1CC1`, the growth is 20.6% with T-47D breast; 97.8% with BT-549 breast; 87.4% in the assay on MDA-MB-435 melanoma; 71.6% in the assay on SW-620 colon; 22.5% in the assay with MCF7 breast; 7.8% (active) in the assay with HCT-116 colon. Besides, the growth is 96.9% in the assay with HCC-2998 colon and 105% with KM12 colon.
As for `COc1ccc2[nH]c(O)c(/C=c3/ccc4c(c3)N=C(c3ccc(F)cc3)N=4)c2c1`, the growth in the assay with T-47D breast was 28.3%; with BT-549 breast it was 26.7%; in the assay on MDA-MB-435 melanoma it was 57.8%; in the assay on SW-620 colon it was 41.3%; in the assay on MCF7 breast it was 41.7%; with HCT-116 colon it was -22.6% (active). For the same compound, the growth with HCC-2998 colon was 104%; in the assay with KM12 colon, 74.9%.
Turning to `Cc1ccccc1N1C(c2ccccc2)=NNC12C=CC(=O)c1c(O)cccc12` (stereo not drawn), the growth with T-47D breast is 87.7%; with BT-549 breast, 77%; with MDA-MB-435 melanoma it was -89.5% (active); in the assay on SW-620 colon, 98.6%; with MCF7 breast, 73.5%; with HCT-116 colon it was 66.5%. Also, the growth in the assay with HCC-2998 colon is 90.3%; in the assay on KM12 colon, 77.6%.
As for `O=C(Cc1ccc(Nc2ccnc(C(F)(F)F)c2)cc1)N/N=C/c1ccccc1O`, the growth in the assay on T-47D breast was 18.4%; in the assay with BT-549 breast, 50.2%; in the assay on MDA-MB-435 melanoma, 34.7%; in the assay on SW-620 colon, 38.3%; in the assay with MCF7 breast, 12.9%; with HCT-116 colon, 16.1%. In addition, the growth in the assay with HCC-2998 colon was 40.5%; in the assay on KM12 colon, 30.7%.
Turning to `COc1ccc(NC(=O)/C=C/c2ccc(Cl)c(Cl)c2)cn1`, the growth with T-47D breast is 71%; in the assay with BT-549 breast it was 67.1%; in the assay on MDA-MB-435 melanoma, 91.1%; with SW-620 colon, 104%; in the assay on MCF7 breast it was 71.7%; in the assay on HCT-116 colon it was 84.8%. The values for the growth in the assay with HCC-2998 colon and with KM12 colon were 118% and 78.2%, respectively.
As to `COc1ccc(/C=C2\CCCC3=C2N=C2SC(C)=NN2C3c2ccc(OC)c(OC)c2)cc1OC` (stereo not drawn), the growth was 48.3% with T-47D breast; 33.9% with BT-549 breast; 11.6% in the assay on MDA-MB-435 melanoma; 27.3% with SW-620 colon; 19.3% with MCF7 breast; -28.1% (active) with HCT-116 colon. Besides, the growth in the assay with HCC-2998 colon was 30.5%; in the assay on KM12 colon, 15.5%.
In the case of `C/C=C(\C)C(C(=O)NC1CCCCC1)N(C(=O)C1CCc2cc(F)ccc2O1)c1ccc([N+](=O)[O-])cc1` (stereo not drawn), the growth in the assay on T-47D breast is 88.1%; in the assay on BT-549 breast, 90.1%; in the assay with MDA-MB-435 melanoma, 87.7%; in the assay with SW-620 colon it was 94.9%; in the assay with MCF7 breast it was 77%; in the assay with HCT-116 colon it was 60.3%. The growth was 98.4% in the assay on HCC-2998 colon and 95.8% in the assay with KM12 colon.
Take `Cc1ccc(Nc2nc(NCCO)c3ccccc3n2)cc1C`: the growth was 55.9% in the assay on T-47D breast; 37.7% with BT-549 breast; -35.8% (active) in the assay with MDA-MB-435 melanoma; 13.5% in the assay with SW-620 colon; 24.4% with MCF7 breast; 16.5% in the assay with HCT-116 colon. Besides, the growth with HCC-2998 colon was 11.6%; with KM12 colon, 9.68% (active).
With `COc1ccc(/C(=C\c2cc(OC)c(OC)c(OC)c2)C(=O)N2CCCNCC2)cc1`, the growth with T-47D breast was 93.1%; with BT-549 breast, 114%; in the assay on MDA-MB-435 melanoma, 111%; in the assay with SW-620 colon, 108%; with MCF7 breast, 97.3%; in the assay with HCT-116 colon it was 104%. The growth in the assay with HCC-2998 colon was 99.8%; in the assay with KM12 colon it was 110%.
Consider `COc1ccc(NC(=O)c2ccc(C(F)(F)F)nc2Nc2ccc(Cl)cc2C)cc1Cl`, for which the growth in the assay on T-47D breast was 21.8%; with BT-549 breast, 19%; in the assay on MDA-MB-435 melanoma it was 18.6%; in the assay on SW-620 colon, 13.4%; in the assay on MCF7 breast, 9.61% (active); in the assay on HCT-116 colon, 3.71% (active). Further, the growth was 16.7% in the assay with HCC-2998 colon and 24.3% in the assay with KM12 colon.
In the case of `CC(=O)OC1Oc2cc(C)c(C)cc2-c2oc(=O)c(-c3ccc(F)cc3)cc21` (stereo not drawn), the growth in the assay with T-47D breast was 52.5%; in the assay on BT-549 breast it was 89.3%; with MDA-MB-435 melanoma, -7.18% (active); with SW-620 colon it was 26.7%; in the assay on MCF7 breast, 38.3%; in the assay with HCT-116 colon it was 32.2%. Moreover, the growth in the assay with HCC-2998 colon is 56.7%; in the assay on KM12 colon it was 23.7%.
`Cc1cc(C)c(C#N)c(SCC(=O)c2sc3c(C#N)c(C)cc(C)[n+]3c2[O-])n1`: the growth with T-47D breast was 38.1%; in the assay with BT-549 breast, 30.4%; in the assay with MDA-MB-435 melanoma, -59.2% (active); in the assay with SW-620 colon, 20.3%; in the assay with MCF7 breast, 13.4%; in the assay on HCT-116 colon, 16.8%. The growth is 15.8% with HCC-2998 colon and 16.4% in the assay with KM12 colon.
With `CN(C)c1ccc(Nc2c3ccccc3nc3ccccc23)cc1`, the growth in the assay on T-47D breast is 11.1%; in the assay on BT-549 breast, 44.5%; with MDA-MB-435 melanoma it was 19.4%; with SW-620 colon, 13.6%; in the assay on MCF7 breast it was 5.1% (active); in the assay with HCT-116 colon, 5.58% (active). Also, the figures for the growth with HCC-2998 colon and in the assay with KM12 colon were 0.72% (active) and 18%, respectively.

The values are drawn from PubChem BioAssay (NCI).
